These results are taken from PubChem BioAssay.

Structures are written as SMILES. Calls of active or inactive are those of the source.

One assay has as its target Albumin (Bos taurus) (UniProt P02769). The assay is described as follows: compounds binding labelled BSA control protein – biochemical, small-molecule microarray, Alexa647 label, 635/667 nm fluorescence, artefact control for SMM control protein annotation, profiling panel (AID 1118).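 Note: score merges 667 nm emission intensity and signal-to-noise per printed compound spot.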 To be noted: BSA-A647 binding, fluorescence 635 nm, higher = more signal.
Assay [1] can be described thus: probe aXIP binding to arrayed compounds – biochemical, NeuroSMM set, 635/667 nm fluorescence, primary screen (AID 1119).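 Note: probe is the protein aXip251-270 applied at 1 µg/mL to compound-printed slides; binding of probe to printed compounds measured as 667 nm fluorescence plus signal to noise.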 To be noted: small-molecule microarray, higher = more signal, called active from +8 up or from −8 down.
A short description of assay [2]: probe aNOTCH3 binding on compound microarray – biochemical, small-molecule microarray, 635/667 nm fluorescence, primary screen (AID 1120).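 Note: probe is a biotin-tagged antibody raised against NOTCH3 rather than NOTCH3 protein; score merges spot fluorescence near 667 nm with spot signal to noise.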 Conditions: higher = more signal.
The nature of assay [3]: probe aNOTCH2 binding on compound microarray – biochemical, small-molecule microarray, 635/667 nm fluorescence, primary screen (AID 1121).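 Note: score merges feature fluorescence read at 667 nm with its signal to noise.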 To be noted: higher = more signal.
The target in assay [4] is Carbonic anhydrase 2 (Homo sapiens) (UniProt P00918). Briefly: compounds binding carbonic anhydrase 2 – biochemical, small-molecule microarray, Alexa647-labelled CAII, profiling panel (AID 1122). To be noted: CAII-A647 binding fluorescence, higher = more signal.
Assay [5] is described as follows: COS7 lysate on small-molecule microarray, probe aHis, 635 nm (AID 1123).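 Note: z-score combines 667nm fluorescence intensity with signal-to-noise per printed compound spot.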 Conditions: COS7 cell lysate, fluorescence, higher = more signal.
Assay [6] in a line: probe aLAP1 signal on lysate-treated microarray – cell lysate, small-molecule microarray, COS7 lysate, primary screen (AID 1124).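 Note: lysate comes from COS7 cells expressing LAP1 and is applied at 0.3 µg/mL; score merges spot fluorescence near 667 nm with signal-to-noise over triplicate slides.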 Conditions: probe aLAP1, fluorescence, higher = more signal.
A further assay relates to Sam68 (KHDRBS1). Briefly: compounds binding KHDRBS1 protein – biochemical, small-molecule microarray, 635 nm fluorescence, primary screen (AID 1125).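 Note: score merges 667 nm channel intensity with signal to noise over triplicate slides.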 Conditions: higher = more signal.
In assay [7] the test system is Chordin-like protein 2 (CHRDL2). Briefly: compounds binding chordin-like 2 – biochemical, small-molecule microarray, 635 nm fluorescence, primary screen (AID 1126).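 Note: printed compound slides probed with Chrdl2 protein at 4 µg/mL for 1 h at 4 C; score merges 667 nm emission intensity with signal to noise over three replicate slides.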 To be noted: fluorescence 635 nm, higher = more signal.
The target in assay [8] is Concanavalin-A (Canavalia ensiformis) (UniProt P02866). The assay is described as follows: compounds binding concanavalin A lectin – biochemical, small-molecule microarray, Alexa647 label, 635 nm, artefact control for SMM control protein annotation, primary screen (AID 1127).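 Note: z combines 667 nm emission intensity with signal-to-noise across three replicate slides.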 Conditions: ConA-A647 binding fluorescence, higher = more signal.
Chain of Concanavalin-A (Canavalia ensiformis) (P02866 whole entry, looked up): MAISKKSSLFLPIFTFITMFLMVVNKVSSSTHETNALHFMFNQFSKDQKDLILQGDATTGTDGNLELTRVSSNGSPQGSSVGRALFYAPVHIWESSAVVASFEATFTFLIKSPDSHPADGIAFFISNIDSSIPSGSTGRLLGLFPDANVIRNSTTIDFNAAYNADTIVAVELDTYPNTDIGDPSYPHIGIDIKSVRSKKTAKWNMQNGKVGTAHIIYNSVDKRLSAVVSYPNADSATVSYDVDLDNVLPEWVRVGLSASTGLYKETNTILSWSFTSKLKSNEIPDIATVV

Chain of Albumin (Bos taurus) (P02769 whole entry, looked up): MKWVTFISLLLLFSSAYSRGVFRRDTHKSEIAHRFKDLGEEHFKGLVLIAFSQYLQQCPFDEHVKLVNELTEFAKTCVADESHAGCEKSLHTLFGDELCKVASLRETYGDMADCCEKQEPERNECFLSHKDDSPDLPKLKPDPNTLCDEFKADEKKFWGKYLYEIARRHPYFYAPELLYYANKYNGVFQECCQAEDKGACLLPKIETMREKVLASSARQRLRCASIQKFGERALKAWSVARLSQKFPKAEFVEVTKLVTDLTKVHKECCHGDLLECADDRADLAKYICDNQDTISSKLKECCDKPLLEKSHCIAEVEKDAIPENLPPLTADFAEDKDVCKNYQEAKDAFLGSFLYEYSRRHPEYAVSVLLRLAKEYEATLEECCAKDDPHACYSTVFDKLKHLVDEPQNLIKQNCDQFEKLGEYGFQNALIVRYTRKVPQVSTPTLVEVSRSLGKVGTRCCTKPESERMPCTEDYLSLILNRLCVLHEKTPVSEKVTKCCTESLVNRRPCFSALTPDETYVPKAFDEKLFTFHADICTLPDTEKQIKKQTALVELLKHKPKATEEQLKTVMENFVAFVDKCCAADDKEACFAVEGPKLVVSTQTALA

Take `COC(=O)[C@@H]1CCCN1C(=O)[C@@H](C)CO`: the composite z-score with Albumin (Bos taurus) was 0.448; in assay [2] it was 0.0042; in assay [3] it was -0.16; in assay [4], 0.192; in assay [5] it was 0.84; in assay [6], -0.436. The composite z-score is 0.95 with Sam68 (KHDRBS1), 0.584 in [7] and 0.873 in assay [8]. The composite Z-score in assay [1] was -0.505 (inactive).

For `CC(=O)OC[C@H]1O[C@H](CCON=C(C)CCN2CCc3nc(-c4ccccc4)c(-c4ccccc4)cc3C2)C=C[C@@H]1OC(C)=O`, the composite z-score with Albumin (Bos taurus) was 0.768; in assay [2], 0.146; in [3] it was -0.0877; in [4], 0.181; in assay [5], 0.761; in [6], 0.466. Moreover, the composite z-score in the assay on Sam68 (KHDRBS1) is 0.975; in assay [7] it was -0.0682; in [8] it was -0.0278. The composite Z-score in [1] is 0.607 (inactive).

`CCN1C(=O)[C@H]2[C@H]3[C@H](O)[C@H](O)CC(=NOCc4ccccc4)[C@H]3CC[C@H]2C1=O`: the composite z-score in the assay with Albumin (Bos taurus) is -0.0796; in assay [2], 0.0258; in assay [3] it was -0.041; in assay [4] it was 0.336; in [5] it was 0.452; in assay [6], 0.491. The composite z-score is -0.144 with Sam68 (KHDRBS1), 0.248 in [7] and 0.21 in assay [8]. Besides, the composite Z-score in [1] is 0.0894 (inactive).

On to `CC(=O)OC[C@H]1O[C@H](CCON=C[C@@H](C)[C@H](OCc2ccccc2)C(C)C)C=C[C@@H]1OC(C)=O`, for which the composite z-score with Albumin (Bos taurus) was 0.0841; in assay [2] it was 0.214; in assay [3], -0.0716; in assay [4] it was -0.249; in assay [5] it was -0.039; in assay [6], 0.148. Moreover, the composite z-score with Sam68 (KHDRBS1) stood at 0.997; in [7], 0.755; in assay [8], 0.0066. Besides, the composite Z-score in [1] is -0.313 (inactive).

In the case of `CC(C)CON=C1C[C@@H](O)[C@@H](O)[C@@H]2[C@@H]3C(=O)N(C[C@@H]4CCCO4)C(=O)[C@@H]3CC[C@H]12`, the composite z-score is -0.3 in the assay with Albumin (Bos taurus); -0.101 in assay [2]; -0.0659 in assay [3]; 0.0765 in [4]; 0.737 in assay [5]; -0.193 in assay [6]. In addition, the composite z-score was 0.697 with Sam68 (KHDRBS1), -0.0163 in assay [7] and 0.12 in assay [8]. For the same molecule, the composite Z-score in assay [1] was -0.311 (inactive).

As to `COC(=O)[C@H](C)NC(=O)[C@@H](C)CO`, the composite z-score is 0.802 with Albumin (Bos taurus); -0.105 in assay [2]; -0.103 in assay [3]; 0.516 in assay [4]; 1.15 in assay [5]; 0.531 in assay [6]. Moreover, the composite z-score came to 1.03 with Sam68 (KHDRBS1), 0.0899 in assay [7] and 0.907 in [8]. Also, the composite Z-score in assay [1] was 0.292 (inactive).

In the case of `COC(=O)C1(C)C=C2C(=C(c3ccccc3)C(=O)C2C)CN1` (stereo not given), the composite z-score with Albumin (Bos taurus) was 0.226; in [2] it was -0.128; in assay [3] it was 0.0633; in assay [4], 0.479; in [5], 0.895; in assay [6], -0.368. Further, the composite z-score with Sam68 (KHDRBS1) is -0.999; in [7], -0.368; in assay [8] it was -1.06. Further, the composite Z-score in [1] was -0.107 (inactive).

Regarding `CC(C)OC(=O)C=C1C[C@@H](c2ccc(C#N)cc2)O[C@@H](c2ccc(C#N)cc2)O1`, the composite z-score was 0.992 with Albumin (Bos taurus); 0.725 in assay [2]; 0.0186 in [3]; 0.693 in assay [4]; 3.07 in [5]; 0.148 in [6]. Besides, the composite z-score in the assay on Sam68 (KHDRBS1) is 1.32; in assay [7], -0.595; in assay [8] it was 1.15. Besides, in assay [1], the composite Z-score is 0.914 (inactive).

Take `CC(C)=CCCC(C)=CCON=C1[C@H]2CCn3c(=O)n(Cc4cc5c(cc4Cl)OCO5)c(=O)n3[C@H]2[C@H](O)[C@@H]2O[C@H]12`: the composite z-score is -0.0415 with Albumin (Bos taurus); 0.204 in [2]; -0.131 in assay [3]; -0.158 in assay [4]; -0.605 in assay [5]; 0.0561 in [6]. Besides, the values for the composite z-score (in the assay on Sam68 (KHDRBS1); in assay [7]; in assay [8]) were -0.218, 1.08 and 0.598, respectively. In addition, the composite Z-score in assay [1] was -0.116 (inactive).

As to `COc1cccc([C@@H]2Oc3ccc(Br)cc3C(=O)[C@H]2O)c1`, the composite z-score was 0.705 in the assay with Albumin (Bos taurus); -0.0111 in assay [2]; -0.084 in assay [3]; 0.439 in assay [4]; 0.599 in assay [5]; 0.214 in assay [6]. Moreover, the composite z-score in the assay on Sam68 (KHDRBS1) is 0.26; in [7] it was 0.432; in [8], 1.11. In addition, the composite Z-score in assay [1] is 0.38 (inactive).

In the case of `O=C1[C@H]2[C@H]3[C@H](O)[C@H](O)CC(=NOC[C@@H](O)COCc4ccco4)[C@H]3CC[C@H]2C(=O)N1Cc1ccc2c(c1)OCO2`, the composite z-score with Albumin (Bos taurus) was -0.244; in [2], -0.29; in assay [3], -0.17; in assay [4] it was -0.441; in [5], -0.385; in [6], 0.311. Also, the composite z-score in the assay with Sam68 (KHDRBS1) was 0.0595; in assay [7] it was 1.49; in [8], -1.26. For the same molecule, in assay [1], the composite Z-score is -0.377 (inactive).

Regarding `[N-]=[N+]=Nc1ccccc1C[C@@]1(C(N)=O)N=C(c2ccc(OCCCO)cc2)O[C@@H]1c1ccccc1`, the composite z-score was 0.841 with Albumin (Bos taurus); -0.0014 in assay [2]; -0.0633 in assay [3]; 0.723 in assay [4]; 1.74 in [5]; 0.567 in [6]. In addition, the composite z-score in the assay on Sam68 (KHDRBS1) was 1.05; in assay [7], -1.26; in assay [8], 0.704. Besides, the composite Z-score in assay [1] was 0.0117 (inactive).

In the case of `CC(CCN1CCCCc2nc(C)c(C)cc21)=NOC(C)CN1CCCc2nc(C)c(C)cc21` (stereo not given), the composite z-score with Albumin (Bos taurus) was 0.493; in assay [2], 0.721; in assay [3] it was 0.153; in assay [4], 0.533; in assay [5], 1.79; in assay [6], 0.257. In addition, the values for the composite z-score (in the assay on Sam68 (KHDRBS1); in [7]; in assay [8]) were 1.29, 1.2 and 1.14, respectively. Also, the composite Z-score in [1] is 1.69 (inactive).

Turning to `C[C@@H](c1ccccc1)N1C(=O)[C@H]2[C@H]3[C@H](O)[C@H](O)CC(=NOC[C@@H](O)COCc4ccco4)[C@@H]3CC[C@H]2C1=O`, the composite z-score with Albumin (Bos taurus) was 0.819; in [2], -0.161; in assay [3] it was -0.185; in assay [4], 0.279; in assay [5], -0.359; in assay [6], -0.254. Moreover, the composite z-score in the assay with Sam68 (KHDRBS1) is -0.779; in assay [7], -0.727; in [8] it was -1.07. Further, the composite Z-score in assay [1] was 0.528 (inactive).

As to `COc1cccc([C@H]2Oc3ccc(OC)cc3C(=NO[C@H](C)c3cn([C@@H]4COC[C@H]4O)nn3)[C@@H]2O)c1`, the composite z-score is -0.224 with Albumin (Bos taurus); -0.279 in assay [2]; -0.179 in [3]; 0.377 in [4]; -0.162 in assay [5]; -0.358 in [6]. Moreover, the composite z-score in the assay on Sam68 (KHDRBS1) was -0.523; in [7], -0.353; in assay [8] it was 0.472. Besides, in assay [1], the composite Z-score is -0.0239 (inactive).

As for `CCOC(=O)CCN1C(=O)[C@H]2[C@H]3[C@H](O)[C@H](O)CC(=O)[C@H]3CC[C@H]2C1=O`, the composite z-score with Albumin (Bos taurus) is 0.132; in assay [2], 0.0282; in [3] it was -0.0986; in assay [4], -0.214; in [5] it was 0.197; in assay [6], -0.386. The composite z-score came out at 0.321 in the assay on Sam68 (KHDRBS1), 0.454 in assay [7] and 0.528 in assay [8]. Further, the composite Z-score in [1] was 0.466 (inactive).

As for `CN1C(=O)[C@@]2(CCC(=O)OC(C)(C)C)N=C(c3ccc(OCCCO)cc3)O[C@H]2c2ccccc21`, the composite z-score in the assay with Albumin (Bos taurus) is 0.498; in [2], -0.0694; in assay [3], -0.165; in assay [4], 0.337; in assay [5], 2.38; in assay [6], 0.176. Further, the values for the composite z-score (in the assay with Sam68 (KHDRBS1); in assay [7]; in assay [8]) were 1.27, 0.0811 and 1.09, respectively. The composite Z-score in assay [1] was -0.428 (inactive).
